Screening data deposited in PubChem BioAssay by National Center for Advancing Translational Sciences (NCATS).
VDR inh: inhibitors of human vitamin D receptor; VDR-SRC2-3 peptide fluorescence polarization, 2 h; Potency, µM, without a hit: max response, negative = inhibition, usual class: inhibitors; hit rate 0.93% among 400,000; note: potency is the fitted concentration of half-maximal effect
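The screen uses fluorescence polarization to detect compounds that interfere with recruitment of the SRC2-3 coactivator peptide to VDR; plates are read after 2 h at room temperature.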
GALK inhibitor: blocks human galactokinase activity. Purified GALK, Kinase-Glo residual ATP luminescence. hit rate 0.007% among 270,000. Potency, µM (series often up to 57.5 µM), without a hit: at the highest dose activity change, negative = inhibition, usual class: inhibitors; note: potency is the fitted concentration of half-maximal effect
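Quantitative HTS: GALK 5 nM, ATP 35 uM, galactose 100 uM, 1 h room temperature, then luciferase-based ATP detection.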
USP1-UAF1 inh: USP1/UAF1 (human) deubiquitinase inhibition; Potency, µM (highest dose often 57.1 µM), without a hit: at the highest dose activity change, negative = inhibition, hits mostly inhibitors; hit rate 0.23% among 390,000; O94782; recombinant USP1/UAF1, Ub-Rhodamine cleavage fluorescence; note: potency is the fitted concentration of half-maximal effect; nearly all actives have a fitted effect of over 60% in size
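Step one: compound is pinned into 1nM USP1/UAF1 in HEPES pH 7.8 buffer with TCEP. Step two: 15 min room-temperature incubation. Step three: Ub-Rho (150nM final) starts cleavage, tracked by fluorescence over six one-minute reads.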
Coupling enz: coupling enzyme interference in Giardia aldolase counter-screen. coupling enzyme system counterscreen, AmpLite Red fluorescence. activity change, negative = inhibition, % at 58.2 µM, hits read low. hit rate 0.67% among 290,000. AID 2472; in the data active = activity change below about -30%
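Coupling enzymes only (glyceraldehyde-3-phosphate) + compound, at 57.5 uM final, 10 min RT; add substrate/coupling/AmpLite Red mix, 20 min RT; fluorescence ex 525/em 598 nm. Actives flag coupling-system interference.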
PLK1 PBD inh: inhibitors of human PLK1 polo-box domain binding; P53350; Plk1 PBD binding of FITC phosphopeptide, fluorescence polarization; Potency, µM, for inactives: max response, negative = inhibition, hits mostly inhibitors; hit rate 2.8% among 360,000; AID 720504; note: potency is the fitted concentration of half-maximal effect; series mostly up to about 57 µM; nearly all actives have a fitted effect of over 65% in size
USP2a block: inhibitors of human ubiquitin-specific protease USP2a | Potency, µM (highest dose often 38.3 µM), for inactives: at the top dose activity change, negative = inhibition, hits mostly inhibitors | USP2 core, Ub-CHOP2 coupled fluorogenic reporter, 485/531 | O75604 | hit rate 0.01% among 330,000;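 note: potency is the fitted concentration of half-maximal effect; plate controls were DMSO wells for no effect and full inhibition by NEM control for full effect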
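USP2 core (10nM final) preincubated 30min RT with compound in 20mM Tris-HCl pH 8.0, 2mM CaCl2, 2mM beta-mercaptoethanol, 0.05% CHAPS; 25nM Ub-CHOP2 plus 25nM reporter substrate added, fluorescence (Ex485/Em531) read after 60min.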
The depositor's hits bear a star. Hits are enriched below; roughly 3.2% of the tested compounds scored in any of these assays. Unless noted, calls come from the whole dose curve; as a rule, active = well fitted curve in the direction sought with a large enough effect; inconclusive = small, poorly fitted or top-dose-only effect, or another doubt; inactive = no such curve, though single readings can be large; an effect the other way counts as inactive or inconclusive. Unless noted, % is set by controls: 0 for no effect and ±100 for the full control effect.

`O=C(NCCSCc1ccco1)Nc1cccc(Cl)c1` gave VDR inh 11.9%, GALK inhibitor 1.5%, USP1-UAF1 inh 2.4%, Coupling enz -1.6, PLK1 PBD inh -10.9% and USP2a block 3.6%.
`O=C(CCc1nc2ccccc2c(=O)[nH]1)N1CCN(S(=O)(=O)c2cc(Cl)ccc2Cl)CC1` gave VDR inh -19.8%, USP1-UAF1 inh -10.8% and PLK1 PBD inh -17.4%.
For COC(=O)C1C(=O)C(C(=O)/C=C/c2ccco2)C(=O)CC1(C)C (centres undefined) the results were VDR inh 44.7µM* and Coupling enz -0.4.
c1csc(CNc2ccnc(-c3ccoc3)n2)c1 was read as VDR inh 22.4µM* and Coupling enz -2.6.
Screening COc1ccc(C(C)=O)c2c(O)cccc12 returned VDR inh 25.3%, GALK inhibitor 0.5%, USP1-UAF1 inh -0.6%, Coupling enz -37.3*, PLK1 PBD inh -8.4% and USP2a block 1.8%.
Screening Cc1nn(-c2ccccc2)c2c1C(c1ccncc1)C(C#N)=C(N)O2 (centres undefined) returned VDR inh 2.3%, GALK inhibitor 1.3%, USP1-UAF1 inh -9.5%, Coupling enz -0.9, PLK1 PBD inh -11.0% and USP2a block 0.0%.
`S=c1nn[nH]c2ccccc12` gave VDR inh -14.2%, USP1-UAF1 inh -29.5% and PLK1 PBD inh 26.7µM*.
CCOC(=O)N1CCN(C(=O)COc2ccc([N+](=O)[O-])cc2)CC1 was read as VDR inh -12.5%, GALK inhibitor 1.1%, USP1-UAF1 inh -17.1%, Coupling enz 1.9, PLK1 PBD inh -4.8% and USP2a block -0.7%.
`Cc1cc(NC(=O)CCS(=O)(=O)c2ccc3c(c2)NC(=O)C(C)S3)ccc1Br` (centres undefined) gave VDR inh 3.9%, GALK inhibitor -1.7%, USP1-UAF1 inh -0.8%, Coupling enz 0.9, PLK1 PBD inh -7.0% and USP2a block 1.8%.
Screening COc1ccc(NC(=O)c2cc(S(=O)(=O)N3CCCCC3)ccc2N2CCCCC2)cn1 returned VDR inh -5.3%, GALK inhibitor -1.0%, USP1-UAF1 inh -31.7%, Coupling enz -35.0*, PLK1 PBD inh -1.3% and USP2a block 1.9%.
Cc1ccccc1C(=O)N1CCC(C(=O)Nc2ccc(S(=O)(=O)N3CCCC3)cc2)CC1 was read as VDR inh -17.8%, GALK inhibitor -0.4%, USP1-UAF1 inh -14.0%, Coupling enz 2.5, PLK1 PBD inh 11.9µM* and USP2a block -3.1%.
`O=c1[nH][nH]c2c1C(c1ccc(F)cc1)OC(CCc1ccccc1)C2` (centres undefined) gave PLK1 PBD inh 10.6µM*.
`COc1ccc2[nH]c(=O)c(CN(Cc3ccccc3OC)Cc3nnnn3CC3CCCO3)cc2c1` (centres undefined) gave VDR inh 3.8%, GALK inhibitor 2.5%, USP1-UAF1 inh -13.3%, Coupling enz -25.2, PLK1 PBD inh -1.0% and USP2a block -9.5%.
N#C/C(=C\c1c(Oc2ccc(Cl)cc2)nc2ccccn2c1=O)C(=O)NC1CCS(=O)(=O)C1 (centres undefined) was read as VDR inh 50.1µM*, GALK inhibitor 1.1%, USP1-UAF1 inh -13.1%, Coupling enz -4.2, PLK1 PBD inh -11.2% and USP2a block -1.2%.
CC[C@]12c3[nH]c4ccc(Cl)cc4c3CCN1C(=O)[C@@H](CC(=O)NCCN1CCOCC1)C[C@@H]2C(=O)N1CCN(C(=O)c2ccco2)CC1 was read as VDR inh -24.6%, USP1-UAF1 inh -27.2%, PLK1 PBD inh -4.9% and USP2a block 0.7%.
CC(C)[C@@H]1Cc2[nH]c(=O)[nH]c(=O)c2[C@H](c2ccc(F)cc2)O1 was read as PLK1 PBD inh -0.2%.
O=C1NC(=S)NC1=Cc1ccco1 was read as VDR inh 28.2µM*, USP1-UAF1 inh inconclusive and PLK1 PBD inh 23.8µM*.
For O=C(c1ccncc1)N1CCC[C@@]2(CCN(c3cccc(-c4ccccc4)c3)C2)C1 the results were VDR inh 39.8µM* and Coupling enz -1.1.
For Cc1cc(C)cc(N=Cc2ccc([N+](=O)[O-])s2)c1 the results were VDR inh -15.3%, USP1-UAF1 inh 12.6µM*, Coupling enz -21.5, PLK1 PBD inh -5.5% and USP2a block 3.4%.
CCCCNC1C(CC)C(CCC)C(C#N)(C#N)C1(C#N)C#N (centres undefined) was read as VDR inh 44.7µM*, GALK inhibitor -2.9%, USP1-UAF1 inh -16.8%, Coupling enz -0.6, PLK1 PBD inh -4.3% and USP2a block -0.1%.
Screening COc1ccc(C2C(C(=O)c3ccco3)=C(O)C(=O)N2c2nnc(C)s2)cc1 (centres undefined) returned VDR inh -9.3%, GALK inhibitor 9.3%, USP1-UAF1 inh -4.2%, Coupling enz 0.1, PLK1 PBD inh -12.0% and USP2a block 2.5%.
C[C@H](NC(=O)c1[nH]cnc1C(=O)Nc1ccc(Cl)cc1)C(=O)OC(C)(C)C was read as VDR inh -16.9%, GALK inhibitor -7.1%, USP1-UAF1 inh -7.6%, Coupling enz -4.0, PLK1 PBD inh -9.5% and USP2a block 1.2%.
For Cc1cc(C)nc(SCNC(=O)c2ccccc2)n1 the results were VDR inh -4.9%, GALK inhibitor -0.8%, USP1-UAF1 inh -7.3%, Coupling enz 3.8, PLK1 PBD inh -21.7% and USP2a block 0.2%.
`O=C(Nc1ccc(S(=O)(=O)Nc2ncccn2)cc1)c1ccccc1` gave VDR inh 9.9%, GALK inhibitor -2.5%, USP1-UAF1 inh -3.8%, Coupling enz -0.6, PLK1 PBD inh 8.7% and USP2a block 0.4%.
COc1ccc(NC(=O)CN(C)C(=O)c2ccc3[nH]c4c(c3c2)CC(C)CC4)cc1 (centres undefined) was read as VDR inh -6.5%, USP1-UAF1 inh -8.5%, PLK1 PBD inh -10.2% and USP2a block -0.6%.
`Cc1nn(-c2ccccc2)c(Cl)c1C1C(C#N)=C(N)Oc2n[nH]c(C)c21` (centres undefined) gave VDR inh -12.6%, GALK inhibitor 0.2%, USP1-UAF1 inh -13.1%, Coupling enz -2.7, PLK1 PBD inh 23.8µM* and USP2a block 0.2%.
For COc1ccc(C(C(=O)NC(C)C)N(C(=O)CCC(=O)Nc2nccs2)c2ccccc2F)cc1 (centres undefined) the results were VDR inh -15.4%, GALK inhibitor 1.1%, USP1-UAF1 inh -10.4%, Coupling enz -1.1, PLK1 PBD inh 13.4µM* and USP2a block 0.7%.
